Results reported in PubChem BioAssay AID1159580 (chemical genetic matrix, 2015).
Hit rate of the full screen: of about 5,500 compounds, about 2,000 (36%) were called active. Roughly 18% stayed inconclusive and do not appear here. Cut-off read from the data, not from the text of the source: active = normalized growth mostly below about 0.91 (no sharp cut-off); inconclusive = no clear call, values can overlap the other calls; inactive = mostly above about 0.92. The list shows a part of the results.

Assay: chemical genetic growth profiling, strain panel (AID 1159580);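 note: tested at 20 µM; growth read once vehicle control cultures reached saturation at 30 °C; 1 = growth at the plate median or of vehicle wells; lower values mean less growth of the strain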
Details: S. cerevisiae deletion strains, growth OD
[1] = locus YAL013W, strain DEP1, stronger effect = lower value
[2] = locus YAL040C, strain CLN3, stronger effect = lower value
[3] = locus YCL061C, strain MRC1 (second series), stronger effect = lower value
[4] = locus YDR363W, strain ESC2, stronger effect = lower value
[5] = locus YER002W, strain NOP16, stronger effect = lower value
[6] = locus YMR263W, strain SAP30, stronger effect = lower value
[7] = locus YNL153C, strain GIM3, stronger effect = lower value
[8] = locus YNL175C, strain NOP13, stronger effect = lower value
[9] = locus YNL197C, strain WHI3, stronger effect = lower value
[10] = locus YNL224C, strain SQS1, stronger effect = lower value
[11] = locus YOR083W, strain WHI5 (second series), stronger effect = lower value

Measured: normalized growth

O=C(O)/C=C/C(O)c1ccc(Cl)cc1 (centres undefined)
inactive: [1] 0.986 | [2] 1.07 | [3] 0.982 | [4] 1.02 | [5] 1 | [6] 0.983 | locus YMR307W, strain GAS1, stronger effect = lower value 1.03 | [7] 0.997 | [8] 0.997 | [9] 0.986 | [10] 0.98 | [11] 0.998 | locus YPL241C, strain CIN2, stronger effect = lower value 0.985

CC(N)c1cccc(Cl)c1Cl (centres undefined)
inactive: [1] 1.01 | [2] 0.969 | [3] 1 | locus YDR150W, strain NUM1, stronger effect = lower value 0.996 | [4] 1.08 | [5] 1.01 | locus YGR078C, strain PAC10, stronger effect = lower value 0.981 | locus YJR075W, strain HOC1, stronger effect = lower value 1.02 | [6] 1 | locus YNL128W, strain TEP1, stronger effect = lower value 1.01 | [7] 0.972 | [8] 0.981 | [9] 0.953 | [10] 1.01 | [11] 1.01 | locus YPL055C, strain LGE1, stronger effect = lower value 1.07
